Hit rate of the full screen: of about 310,000 compounds, about 14,000 (4.5%) showed an effect of 50% or more. Effects have a minus sign here. This excerpt belongs to a sample that is enriched for strong results.
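Note: peak tail current of the secondary pulse compared with the same well before compound.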

Sequence of human ether-à-go-go-related gene (hERG) potassium channel (Q12809 whole entry, looked up): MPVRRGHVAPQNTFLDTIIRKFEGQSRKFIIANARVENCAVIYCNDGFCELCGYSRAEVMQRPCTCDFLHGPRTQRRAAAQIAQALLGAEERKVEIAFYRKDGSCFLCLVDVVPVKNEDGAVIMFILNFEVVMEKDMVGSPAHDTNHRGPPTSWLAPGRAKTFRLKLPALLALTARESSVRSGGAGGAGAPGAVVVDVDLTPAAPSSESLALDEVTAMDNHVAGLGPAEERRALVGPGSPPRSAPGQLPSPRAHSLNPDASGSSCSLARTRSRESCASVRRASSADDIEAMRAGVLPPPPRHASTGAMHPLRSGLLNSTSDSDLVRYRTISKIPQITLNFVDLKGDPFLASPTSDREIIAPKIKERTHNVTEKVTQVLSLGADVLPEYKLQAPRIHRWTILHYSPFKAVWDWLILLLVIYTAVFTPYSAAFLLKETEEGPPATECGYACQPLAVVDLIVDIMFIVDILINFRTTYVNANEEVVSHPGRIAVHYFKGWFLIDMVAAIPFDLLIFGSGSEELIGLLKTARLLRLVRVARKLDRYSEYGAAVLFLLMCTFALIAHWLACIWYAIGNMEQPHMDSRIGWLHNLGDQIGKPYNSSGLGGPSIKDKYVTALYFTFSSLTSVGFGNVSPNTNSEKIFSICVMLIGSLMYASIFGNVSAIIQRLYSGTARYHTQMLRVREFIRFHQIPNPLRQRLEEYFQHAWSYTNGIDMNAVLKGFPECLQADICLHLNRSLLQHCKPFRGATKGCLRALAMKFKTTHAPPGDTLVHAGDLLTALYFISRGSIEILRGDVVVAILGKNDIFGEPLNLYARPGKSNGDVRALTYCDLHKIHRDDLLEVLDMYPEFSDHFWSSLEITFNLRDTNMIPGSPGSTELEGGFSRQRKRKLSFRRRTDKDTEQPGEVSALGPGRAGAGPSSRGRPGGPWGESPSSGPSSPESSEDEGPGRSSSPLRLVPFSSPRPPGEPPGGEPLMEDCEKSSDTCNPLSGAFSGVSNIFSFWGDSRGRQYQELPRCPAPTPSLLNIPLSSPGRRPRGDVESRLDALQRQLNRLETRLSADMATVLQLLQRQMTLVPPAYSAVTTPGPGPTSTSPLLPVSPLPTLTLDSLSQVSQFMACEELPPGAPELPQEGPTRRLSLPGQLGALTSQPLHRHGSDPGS

This assay concerns the target human ether-à-go-go-related gene (hERG) potassium channel (human, UniProt Q12809). As to the kind of experiment: primary screen, population patch clamp on CHO cells stably expressing hERG; higher = less effect of the substance.
On to `COC(=O)c1cc2oc3ccccc3c2n1Cc1ccccn1`, for which the “hERG current change (%, negative = inhibition) at 10uM” value amounted to -8.74%.
In the case of `O=C(CSc1nnc(-c2ccccc2)o1)c1nnc(-c2ccccc2)o1` it was 20.1%; in that of `Cc1c(Br)c([N+](=O)[O-])nn1CC(=O)N1CCCc2ccccc21`, 2.48%; in that of `O=C(NCCCOc1cccc(CN2CCCCC2)c1)c1ccc(Cl)c(Cl)c1.O=C(O)C(=O)O`, -60.8%.
With `C=CCOc1ccc(Br)cc1CNC(C)(C)C.Cl`, the “hERG current change (%, negative = inhibition) at 10uM” value is listed as -14.7%.
For `CCc1nn(CC(=O)NCCCN(C)Cc2ccccc2)c(=O)c2cc3sc(C)cc3n12` the value was -69.9%; for `CCc1ccc(-c2nc(CSCC(=O)N3CCN(c4ncccn4)CC3)c(C)o2)cc1`, -23.6%; for `CC(=O)NC(C)c1nc2ccccc2n1C(C)C` (stereo not drawn), -10.2%.
Take `CCCCON1C(=O)c2cccc3cccc(c23)C1=O`: the “hERG current change (%, negative = inhibition) at 10uM” value was -4.38%.
`C=CCN1C(=O)c2ccc(C(=O)OCC(=O)N3CCN(c4ccccc4)CC3)cc2C1=O`: the “hERG current change (%, negative = inhibition) at 10uM” value is 7.02%.
Consider `Cc1ccc(C(=O)CSc2nnc(-c3ccncc3)n2C)cc1`, for which the “hERG current change (%, negative = inhibition) at 10uM” value is given as -3.2%.
For the compound `C/C=C(/C)C(=O)O[C@@H]1[C@H](OC(=O)C=C(C)C)c2c(ccc3ccc(=O)oc23)OC1(C)C`, the “hERG current change (%, negative = inhibition) at 10uM” value amounted to -0.258%.
In the case of `CCNC(=O)CSc1nnc(-c2ccccc2)n1-c1ccc(OCC)cc1`, the “hERG current change (%, negative = inhibition) at 10uM” value was -62.8%.
As for `CCn1c(Cc2cccs2)nnc1SCC(=O)NC1CC1`, the “hERG current change (%, negative = inhibition) at 10uM” value is reported as -1.49%.
`CS(=O)(=O)c1cccc(C(=O)NCc2ccccc2)c1`: the “hERG current change (%, negative = inhibition) at 10uM” value is reported as -0.394%.
In the case of `COc1ccc(C(=O)Nc2ccc3nc(N4CCCCC4)cc(C)c3c2)c(OC)c1`, the “hERG current change (%, negative = inhibition) at 10uM” value is reported as 4.06%.
`O=[N+]([O-])c1ccc(CN2CCOCCOCCN(Cc3ccc([N+](=O)[O-])cc3)CCOCC2)cc1`: the “hERG current change (%, negative = inhibition) at 10uM” value is -77.8%.
With `COc1cc(C2C(C#N)=C(N)Oc3cc(N(C)C)ccc32)cc2c1OCO2` (stereo not drawn), the “hERG current change (%, negative = inhibition) at 10uM” value came to -6.32%.
Consider `O=c1c2ccccc2n(Cc2ccc(Cl)cc2)c(=O)n1Cc1ccco1`, for which the “hERG current change (%, negative = inhibition) at 10uM” value came to 4.77%.
Turning to `CN(C)S(=O)(=O)N1CCN(CC(=O)Nc2ccc(F)cc2)CC1`, the “hERG current change (%, negative = inhibition) at 10uM” value is on record as -69.7%.
In the case of `Cc1cc([N+](=O)[O-])nn1CC(=O)N1CCN(Cc2ccccc2)CC1`, the “hERG current change (%, negative = inhibition) at 10uM” value is on record as -8.96%.
For the compound `Cc1cccc(N(Cc2ccccc2)C(=O)c2ccc(C)c(S(=O)(=O)N3CCOCC3)c2)c1`, the “hERG current change (%, negative = inhibition) at 10uM” value is listed as -17.6%.
In the case of `Cc1cc2c(=O)n(CC(=O)N3CCN(c4ccc(F)cc4)CC3)cnc2s1`, the “hERG current change (%, negative = inhibition) at 10uM” value is reported as -12.4%.
For `Cc1cccc(C)c1NC(=O)CN(C)CC(=O)Nc1sc2c(c1C(N)=O)CCC2` the value was -33.9%.
As to `Cc1c(Br)c([N+](=O)[O-])nn1CC(=O)N1CCN(Cc2ccccc2)CC1`, the “hERG current change (%, negative = inhibition) at 10uM” value was -56.4%.
Take `CC1CCCCN1S(=O)(=O)c1ccc(C(=O)N2CCOCC2)cc1` (stereo not drawn): the “hERG current change (%, negative = inhibition) at 10uM” value is given as 16.8%.
Take `O=C(Nc1ccc(-c2csc(Nc3cccc(C(F)(F)F)c3)n2)cc1)c1cccc(C(F)(F)F)c1`: the “hERG current change (%, negative = inhibition) at 10uM” value is 9.98%.
As to `CCOC(=O)Cn1nc(C)c(NC(=O)COc2ccc(C)c(C)c2)c1C`, the “hERG current change (%, negative = inhibition) at 10uM” value was 12.2%.
With `Cc1ccccc1NC(=O)CNC(=O)Cc1cccc2ccccc12`, the “hERG current change (%, negative = inhibition) at 10uM” value is on record as 1.16%.
As to `C/C(=N/NC(=O)c1ccc2c(c1)OCO2)c1cccc([N+](=O)[O-])c1`, the “hERG current change (%, negative = inhibition) at 10uM” value is recorded as -10.1%.
As to `Cc1cccc(C)c1NC(=O)CN(C)S(=O)(=O)c1ccc(-c2ccc(=O)[nH]n2)s1`, the “hERG current change (%, negative = inhibition) at 10uM” value is reported as -51.7%.
In the case of `C/C=C(/C)C(=O)O[C@H]1[C@@H](O)c2c(ccc3ccc(=O)oc23)OC1(C)C` it was 3.92%.
In the case of `CN1CCN(CCCOc2ccc(-c3ccccc3)cc2)CC1.Cl`, the “hERG current change (%, negative = inhibition) at 10uM” value was -69.1%.
As for `Cc1ccc(-c2cc(C(=O)Nc3c(C)n(C)n(-c4ccccc4)c3=O)no2)cc1`, the “hERG current change (%, negative = inhibition) at 10uM” value is given as -25.3%.
Turning to `COc1ccc(N2CCN(C(c3ccc4ncccc4c3)c3nnnn3C(C)(C)C)CC2)cc1` (stereo not drawn), the “hERG current change (%, negative = inhibition) at 10uM” value is -52.1%.
As to `COc1ccc(-c2nnc3sc(-c4ccco4)nn23)cc1OC`, the “hERG current change (%, negative = inhibition) at 10uM” value was 3.81%.
As to `Fc1ccccc1-c1nc(NCc2ccco2)c2ccccc2n1`, the “hERG current change (%, negative = inhibition) at 10uM” value is reported as -2.1%.
Turning to `CCN1CCN(C(=O)c2cc3c(s2)-c2c(C)cccc2OC3)CC1`, the “hERG current change (%, negative = inhibition) at 10uM” value is -17.8%.
As for `Cc1cn(C2C=CC(CO)O2)c(=O)[nH]c1=O` (stereo not drawn), the “hERG current change (%, negative = inhibition) at 10uM” value is 4.79%.
For `CCN1CCN(C(=O)c2ccc(OCC(=O)Nc3ccc(F)cc3)c(OC)c2)CC1` the value was -14.9%; for `O=C(NC1CCCCCCC1)C1CCN(S(=O)(=O)N2CCCC2)CC1`, -2.62%; for `CCOc1ccc(N(Cc2ccc(C(=O)O)cc2)S(=O)(=O)c2ccc(C)cc2)cc1`, -12.5%.
Take `CN(C)CC#CCOC(c1ccccc1)c1ccccc1.Cl`: the “hERG current change (%, negative = inhibition) at 10uM” value is on record as -16.1%.
In the case of `COc1ccc(S(=O)(=O)N2CCCC(C(=O)N3CCN(c4ccccc4)CC3)C2)cc1Cl` (stereo not drawn) it was -62%.
As for `CN(Cc1ccccc1)C(=O)CN(Cc1ccccc1)S(C)(=O)=O`, the “hERG current change (%, negative = inhibition) at 10uM” value came to -4.6%.

These data come from PMC4336329 (PLoS ONE, 2015).
